Results on nine compounds are retold here after PubChem BioAssay (NCATS).

Records with an inconclusive call do not appear. Unmarked numbers belong to inactive results. Active and inactive are the calls of the source. The call rests on the fitted dose curve; in most records, active means well fitted curve in the direction sought with a large enough effect; inconclusive means small, poorly fitted or top-dose-only effect, or another doubt; inactive means no such curve, though single readings can be large; an effect the other way counts as inactive or inconclusive.

A short description of assay [1]: Quantitative High-Throughput drug screen in 47 multiple myeloma cell lines against the NCATS MIPE library collection: FR4_PLB cell viability assay (AID 1918924; further: nearly all actives have a fitted effect of over 35% in size; further: potency means the concentration at half of the fitted maximal effect). The method in brief: (§1)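 qHTS of the MIPE 4.0 collection: 500 myeloma cells/well, 48 h drug exposure at 37C in 5% CO2, then CellTiter-Glo for 5 min at room temperature before luminescence reading.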
Assay [2] is described as follows: Quantitative High-Throughput drug screen in 47 multiple myeloma cell lines against the NCATS MIPE library collection: Delta47_JCRB cell viability assay (AID 1918925; further: nearly all actives have a fitted effect of over 45% in size; further: potency means the concentration at half of the fitted maximal effect). The method in brief: (§2)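 Luminescent ATP measurement with CellTiter-Glo gives viability, scaled between DMSO-only wells (100%) and media-only wells (0%). Cells, 500 per well, faced library compounds for 48 hours at 37C.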

Assay [3] can be described thus: Quantitative High-Throughput drug screen in 47 multiple myeloma cell lines against the NCATS MIPE library collection: EJM_DSMZ cell viability assay (AID 1918926; further: nearly all actives have a fitted effect of over 30% in size; further: potency means the concentration at half of the fitted maximal effect). The method in brief: as §2
Assay [4] in a line: Quantitative High-Throughput drug screen in 47 multiple myeloma cell lines against the NCATS MIPE library collection: ARP1_JJKsccF8 cell viability assay (AID 1918928; further: nearly all actives have a fitted effect of over 40% in size; further: potency means the concentration at half of the fitted maximal effect). Put shortly:
(§3)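 Each line was plated at 500 cells/well and treated 48 h with library drugs. Viability came from CellTiter-Glo luminescence relative to DMSO and cell-free medium controls.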

A short description of assay [5]: Quantitative High-Throughput drug screen in 47 multiple myeloma cell lines against the NCATS MIPE library collection: ARD_JJKsccE7 cell viability assay (AID 1918929; further: potency means the concentration at half of the fitted maximal effect). The method in brief: as §2
A short description of assay [6]: Quantitative High-Throughput drug screen in 47 multiple myeloma cell lines against the NCATS MIPE library collection: Karpas620_DSMZ cell viability assay (AID 1918959). Further: nearly all actives have a fitted effect of over 30% in size. Further: potency means the concentration at half of the fitted maximal effect. Put shortly: as §1
Assay [7] is described as follows: Quantitative High-Throughput drug screen in 47 multiple myeloma cell lines against the NCATS MIPE library collection: KMM1_JCRB cell viability assay (AID 1918960). Further: nearly all actives have a fitted effect of over 30% in size. Further: potency means the concentration at half of the fitted maximal effect. Put shortly: as §3
A short description of assay [8]: Quantitative High-Throughput drug screen in 47 multiple myeloma cell lines against the NCATS MIPE library collection: KHM11_PLB cell viability assay (AID 1918962). Further: nearly all actives have a fitted effect of over 35% in size. The method in brief:
as §1

Assay [9] can be described thus: Quantitative High-Throughput drug screen in 47 multiple myeloma cell lines against the NCATS MIPE library collection: JIM3_ECACC cell viability assay (AID 1918963; further: nearly all actives have a fitted effect of over 35% in size; further: potency means the concentration at half of the fitted maximal effect). Put shortly:
as §1

Assay [10] is described as follows: Quantitative High-Throughput drug screen in 47 multiple myeloma cell lines against the NCATS MIPE library collection: INA6_PLB cell viability assay (AID 1918965; further: nearly all actives have a fitted effect of over 55% in size; further: potency means the concentration at half of the fitted maximal effect). Put shortly: as §2
A short description of assay [11]: Quantitative High-Throughput drug screen in 47 multiple myeloma cell lines against the NCATS MIPE library collection: H1112_PLB cell viability assay (AID 1918967; further: nearly all actives have a fitted effect of over 30% in size; further: potency means the concentration at half of the fitted maximal effect). Put shortly: as §2
Assay [12] is described as follows: Quantitative High-Throughput drug screen in 47 multiple myeloma cell lines against the NCATS MIPE library collection: KMS27_JCRB cell viability assay (AID 1918970). Further: nearly all actives have a fitted effect of over 30% in size. Further: potency means the concentration at half of the fitted maximal effect. Put shortly:
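Myeloma cells (500 per well) were exposed to MIPE 4.0 compounds for 48 h at 37 °C, 5% CO2; viability was read as ATP luminescence with CellTiter-Glo, normalized to DMSO-only (100%) and media-only (0%) wells.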

Assay [13] can be described thus: Quantitative High-Throughput drug screen in 47 multiple myeloma cell lines against the NCATS MIPE library collection: KMS12BM_JCRB cell viability assay (AID 1918971). Further: nearly all actives have a fitted effect of over 35% in size. Further: potency means the concentration at half of the fitted maximal effect. The method in brief: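 Steps: seed 500 cells per well; pin-transfer MIPE 4.0 library; incubate 48 h at 37C, 5% CO2, humidified; add CellTiter-Glo, 5 min room temperature; read luminescence.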
The nature of assay [14]: Quantitative High-Throughput drug screen in 47 multiple myeloma cell lines against the NCATS MIPE library collection: AMO1_DSMZ cell viability assay (AID 1918927; further: nearly all actives have a fitted effect of over 30% in size; further: potency means the concentration at half of the fitted maximal effect). Put shortly: as §2
Assay [15] can be described thus: Quantitative High-Throughput drug screen in 47 multiple myeloma cell lines against the NCATS MIPE library collection: JIM1_ECACC cell viability assay (AID 1918964; further: potency means the concentration at half of the fitted maximal effect). Put shortly:
as §2

A short description of assay [16]: Quantitative High-Throughput drug screen in 47 multiple myeloma cell lines against the NCATS MIPE library collection: Karpas25_ECACC cell viability assay (AID 1918968; further: nearly all actives have a fitted effect of over 35% in size; further: potency means the concentration at half of the fitted maximal effect). The method in brief: as §2
Assay [17] in a line: Quantitative High-Throughput drug screen in 47 multiple myeloma cell lines against the NCATS MIPE library collection: JJN3_DSMZ cell viability assay (AID 1918966; further: nearly all actives have a fitted effect of over 50% in size; further: potency means the concentration at half of the fitted maximal effect). The method in brief: as §2
Assay [18] is described as follows: Quantitative High-Throughput drug screen in 47 multiple myeloma cell lines against the NCATS MIPE library collection: Karpas417_ECACC cell viability assay (AID 1918961). Further: potency means the concentration at half of the fitted maximal effect. Conditions: Karpas417 myeloma viability, CellTiter-Glo ATP luminescence, 48 h; viability (% of DMSO): at 45.8 µM (top of the series). The method in brief:
as §2
On the technique in general: Cellular ATP, detected with luciferase, serves as a proxy for viable cell number.

For the compound `COC(=O)N[C@H](C(=O)N[C@@H](Cc1ccccc1)[C@@H](O)CN(Cc1ccc(-c2ccccn2)cc1)NC(=O)[C@@H](NC(=O)OC)C(C)(C)C)C(C)(C)C`, the Potency entry in assay [1], in [2], in [3], in assay [5], in [6] and in [7] was “inactive” throughout. In addition, the Potency result in assay [8], in [9], in [10], in [11] and in assay [12] was “inactive” each time. The Potency in assay [4] is 16.6 µM (active); in assay [13], 20.9 µM (active).

In the case of `C[C@@H](c1ncncc1F)[C@](O)(Cn1cncn1)c1ccc(F)cc1F`, the Potency entry in [1], in assay [2], in assay [3], in [14], in assay [4] and in [5] was “inactive” each time. For the same compound, the Potency entry in [6], in assay [7], in assay [9], in assay [15], in assay [16] and in assay [12] was “inactive” in each case.

Consider `CC1(C)CCC(C)(C)c2cc(NC(=O)c3ccc(C(=O)O)cc3)ccc21`, for which the Potency result in assay [1], in assay [4] and in [15] was “inactive” in each case. Also, the Potency in assay [2] is 16.6 µM (active); in assay [5], 13.2 µM (active); in assay [10], 18.7 µM (active); in assay [11], 10.5 µM (active); in assay [16] it was 20.9 µM (active).

On to `CCN(CC)C(=S)SSC(=S)N(CC)CC`, for which the Potency is 0.0074 µM (active) in assay [1]; 0.0118 µM (active) in assay [2]; 0.0066 µM (active) in assay [3]; 0.0372 µM (active) in assay [14]; 0.0235 µM (active) in assay [4]; 0.001 µM (active) in [9]. The Potency in assay [10] was 0.001 µM (active); in [17], 0.0166 µM (active); in [11] it was 0.001 µM (active); in assay [16], 0.001 µM (active); in assay [13] it was 0.0093 µM (active).

Turning to `Nc1ccc(S(N)(=O)=O)cc1`, the Potency entry in [1], in [2], in assay [3], in assay [14], in [4] and in [5] was “inactive” in each case. Moreover, the Potency result in [6], in [7], in [9], in [17], in assay [11] and in assay [16] was “inactive” in each case. For the same compound, the Potency entry in [12] and in assay [13] was “inactive” throughout.

In the case of `O=c1cc(N2CCOCC2)oc2c(-c3ccccc3)cccc12`, the Potency in assay [1] was 16.6 µM (active); in [2], 1.48 µM (active); in [4], 18.7 µM (active); in assay [16], 7.43 µM (active); in assay [13] it was 14.8 µM (active). Further, the Potency result in assay [14], in assay [5], in assay [6], in assay [7] and in [12] was “inactive” each time.

For the compound `CS(=O)(=O)OCCCCOS(C)(=O)=O`, the Potency in assay [1] is 4.18 µM (active). For the same compound, the Potency result in assay [2], in assay [14], in assay [5], in [6], in [7] and in assay [11] was “inactive” each time. Moreover, the Potency result in [16] is “inactive”.

As to `O=C(O)c1cccnc1Nc1cccc(C(F)(F)F)c1`, the Potency entry in [1], in [2], in assay [3], in assay [14], in assay [4] and in [5] was “inactive” throughout. For the same compound, the Potency entry in assay [6], in [7], in assay [10], in assay [11] and in assay [12] was “inactive” each time.

Consider `CC[C@]1(O)C[C@H]2CN(CCc3c([nH]c4ccccc34)[C@@](C(=O)OC)(c3cc4c(cc3OC)N(C=O)[C@H]3[C@@](O)(C(=O)OC)[C@H](OC(C)=O)[C@]5(CC)C=CCN6CC[C@]43[C@@H]65)C2)C1`, for which the Potency result in [1] is “inactive”. Moreover, the Potency was 0.0047 µM (active) in [2]; 0.372 µM (active) in [14]; 0.003 µM (active) in [4]; 0.0662 µM (active) in assay [5]; 0.0166 µM (active) in assay [6]; 0.0469 µM (active) in [7]. The Potency in assay [18] was 0.935 µM (active); in assay [15], 0.0209 µM (active); in [17], 0.0935 µM (active); in assay [11], 0.0093 µM (active); in assay [16], 0.0105 µM (active); in assay [12] it was 0.0166 µM (active). In addition, the Potency in [13] was 0.0019 µM (active).
